Source: PubChem BioAssay
A selection: hits, their analogues and other compounds. The true share with any hit is near 2.4%.
Pf Dd2 inh = blocks growth of Plasmodium falciparum Dd2 parasites; P. falciparum Dd2 growth, SYBR Green, 72 h; stronger effect = lower value; activity change, % at 10 µM; 2.3% of 94,000 active; AID 1159554; in the data active means activity change below about -80%
C diff growth = C. difficile growth inhibition; Clostridium difficile clinical isolate growth, OD600, 24 h; stronger effect = lower value; growth activity, negative = inhibition, % at 16 µg/mL (by protocol); 0.25% of 86,000 active; AID 1259249;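 active means mean growth activity at or below -80% and every replicate also at or below -80%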;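 further: 0% = DMSO wells and -100% = levofloxacin 16 µg/mL wells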
Numbers without * were called inactive; u = inconclusive; x = no result given.

SMILES	Pf Dd2 inh	C diff growth
CC(C)(O)C#Cc1cccc(-c2nc(C(=O)N[C@@H]3CCN(Cc4ccccc4)C3)cc3c2[C@H](CCO)N(S(=O)C(C)(C)C)C3)c1 (stereo partly drawn)	-82.3*	-6.0
COc1ccc2c3c([nH]c2c1)[C@H](CO)N(Cc1cc(F)ccc1F)CC31CCN(C(=O)CN(C)C)CC1	-80.7*	-2.7
Cc1ccc(S(=O)(=O)NC[C@H]2CC[C@H]3[C@H](CN3Cc3ccccc3C(=O)O)O2)cc1	32.4	-3.2
C[C@H](CO)N1C[C@H](C)[C@H](CN(C)C(=O)c2ccccc2F)Oc2cc(-c3ccc(F)cc3)ccc2S1(=O)=O	-50.1	-13.9
CCC(=O)N1CC2(C1)[C@@H](c1ccccc1)[C@@H](CO)N2C(=O)c1ccccc1	-20.4	-3.8
C[C@@H]1CN([C@H](C)CO)C(=O)Cc2cc(NS(=O)(=O)c3ccc(F)cc3)ccc2O[C@H]1CN(C)Cc1ccc(C(=O)Nc2ccccc2N)cc1	-13.8	1.3
COc1ccc(NC(=O)Nc2ccc3c(c2)C(=O)N([C@H](C)CO)C[C@@H](C)[C@H](CN(C)Cc2ccc(C(F)(F)F)cc2)OCCCC[C@H](C)O3)cc1	-87.0*	2.2
COc1ccc(CN(C)C[C@H]2Oc3c(NC(=O)c4ccc(-c5nccs5)cc4)cccc3C(=O)N([C@H](C)CO)C[C@@H]2C)cc1	-59.7	13.5
COc1ccc(C#Cc2ccc3c(c2)[C@H]2[C@H](CCN2C(=O)C2CCC2)[C@H](CO)N3)cc1	u	15.0
C[C@H]1CN([C@@H](C)CO)C(=O)c2cc(C#CCc3ccccc3)cnc2O[C@H]1CN(C)Cc1ccc(C(=O)O)cc1	-28.4	-7.3
C[C@@H]1CCCCO[C@H](CN(C)Cc2ccc(Cl)c(Cl)c2)[C@@H](C)CN([C@@H](C)CO)C(=O)c2cc(NC(=O)Cc3ccccc3)ccc2O1	-86.2*	-2.0
C[C@@H]1CN([C@@H](C)CO)C(=O)c2c(c3ccccc3n2C)-c2ccccc2CO[C@H]1CN(C)Cc1ccc(C(F)(F)F)cc1	-31.4	50.0
COc1ccc(CN(C)C[C@@H]2Oc3ccc(NC(=O)Cc4ccccc4)cc3C(=O)N([C@@H](C)CO)C[C@H]2C)cc1	-22.8	-2.8
CC(=O)N1[C@@H](CO)[C@@H](c2ccccc2)C12CN(C(=O)c1ccccn1)C2	40.2	0.0
CC(C)NC(=O)N1[C@H](CO)[C@H]2c3ccccc3N(C(=O)Nc3ccc(F)cc3)C[C@H]21	-10.8	-3.9
Cc1noc(C)c1S(=O)(=O)Nc1ccc2c(c1)C(=O)N([C@H](C)CO)C[C@H](C)[C@H](CN(C)C(=O)Nc1ccc3c(c1)OCO3)O2	0.3	x
O=C(C[C@H]1CC[C@H](NC(=O)c2ccccc2)[C@H](CO)O1)NCCc1ccncc1	x	0.8
COc1ccc(CN(C)C[C@H]2OCCCC[C@@H](C)Oc3ccc(NC(=O)Nc4ccc(C(F)(F)F)cc4)cc3C(=O)N([C@@H](C)CO)C[C@@H]2C)cc1	-63.1	-101.0*
CCCN1C[C@H](C)[C@H](OC)CN(C)C(=O)c2cc(NC(=O)c3cnccn3)ccc2OC[C@@H]1C	15.4	x
CCCC#Cc1cnc2c(c1)C(=O)N([C@H](C)CO)C[C@H](C)[C@H](CN(C)C(=O)Nc1cc(F)ccc1F)O2	-35.4	-3.9
CCC(=O)Nc1ccc2c(c1)OC[C@@H](C)N(Cc1nccs1)C[C@@H](C)[C@H](OC)CN(C)C2=O	32.3	2.4
C[C@H]1CN([C@@H](C)CO)C(=O)c2cccc(NC(=O)c3ccc(-c4nccs4)cc3)c2O[C@@H]1CN(C)Cc1ccc(C(=O)Nc2ccccc2N)cc1	-89.9*	8.4
Cc1ccc(S(=O)(=O)Nc2ccc3c(c2)C(=O)N([C@@H](C)CO)C[C@H](C)[C@H](CN(C)C(=O)Nc2cccc4ccccc24)OCCCC[C@@H](C)O3)cc1	u	-4.0
O=C(CC1CC1)N1CC2(C1)[C@@H](c1ccccc1)[C@H](CO)N2C(=O)c1cccnc1	7.8	44.0
CN(C)C(=O)C[C@H]1CC[C@@H]2[C@H](COc3ccc(NC(=O)C4CCC4)cc3C(=O)N2C)O1	14.0	-1.5
SMILES	Pf Dd2 inh	C diff growth
Cc1ccc(S(=O)(=O)N(C)C[C@@H]2OCc3ccccc3-c3c(n(C)c4ccccc34)C(=O)N([C@H](C)CO)C[C@@H]2C)cc1	-91.5*	-0.4
C[C@@H]1CCCCO[C@H](CN(C)C(=O)Nc2ccc(F)cc2)[C@@H](C)CN([C@@H](C)CO)C(=O)c2cc(NS(=O)(=O)c3ccc(Cl)cc3)ccc2O1	-86.7*	x
COc1ccc(S(=O)(=O)N(C)C[C@@H]2OCCCC[C@H](C)Oc3ccc(NC(=O)c4ccccc4)cc3C(=O)N([C@H](C)CO)C[C@@H]2C)cc1	-76.5	26.7
Cc1ccc(S(=O)(=O)Nc2ccc3c(c2)C(=O)N([C@@H](C)CO)C[C@H](C)[C@@H](CN(C)C(=O)Nc2ccc(F)cc2)OCCCC[C@@H](C)O3)cc1	-81.5*	x
COc1cccc(C#Cc2ccc([C@H]3[C@@H](C#N)N(C(=O)C4CCCC4)[C@@H]3CO)cc2)c1	-83.3*	-3.6
CCCN(C)C[C@H]1OCCCC[C@@H](C)Oc2ccc(NC(=O)Cc3ccccc3)cc2C(=O)N([C@@H](C)CO)C[C@H]1C	-86.5*	0.7
O=C(C[C@@H]1C=C[C@@H](NC(=O)Nc2ccc3c(c2)OCO3)[C@@H](CO)O1)NCc1ccc2c(c1)OCO2	2.2	-1.1
O=C(C[C@H]1CC[C@@H]2[C@H](COC[C@@H](O)CN2S(=O)(=O)c2ccccc2)O1)Nc1ccccc1	0.0	2.1
C[C@H](CO)N1C[C@H](C)[C@@H](CN(C)Cc2ccc(Oc3ccccc3)cc2)Oc2ccc(NS(=O)(=O)c3cn(C)cn3)cc2CC1=O	-90.2*	-1.7
C[C@@H]1CN([C@@H](C)CO)C(=O)c2cc(NC(=O)c3ccncc3)ccc2O[C@@H](C)CCCCO[C@H]1CN(C)C(=O)Nc1cccc2ccccc12	-79.8	4.1
C[C@@H]1CCCCO[C@@H](CN(C)C(=O)Nc2ccc(F)cc2)[C@@H](C)CN([C@H](C)CO)C(=O)c2cc(NC(=O)Nc3ccc4c(c3)OCO4)ccc2O1	11.1	0.5
C[C@@H]1CN([C@H](C)CO)S(=O)(=O)c2ccc(-c3cccnc3)cc2O[C@@H]1CN(C)C(=O)CC1CC1	15.4	0.5
Cc1noc(C)c1S(=O)(=O)Nc1ccc2c(c1)CC(=O)N([C@@H](C)CO)C[C@@H](C)[C@@H](CN(C)Cc1ccc(C(=O)Nc3ccccc3N)cc1)O2	-92.6*	-1.2
COc1ccc(CN(C)C[C@H]2OCCCC[C@H](C)Oc3ccc(NC(=O)Nc4ccc(F)cc4)cc3C(=O)N([C@@H](C)CO)C[C@H]2C)cc1	-82.8*	10.6
C[C@@H]1CCCCO[C@H](CN(C)C(=O)Nc2ccc(C(F)(F)F)cc2)[C@@H](C)CN([C@@H](C)CO)C(=O)c2cc(NS(=O)(=O)c3ccc(F)cc3)ccc2O1	-84.1*	4.1
O=C(C[C@@H]1C=C[C@H](NC(=O)CC2CC2)[C@@H](CO)O1)NCc1ccccc1	27.1	-3.8
